# “And” between values parts separate entries of the source, which are not always exact repeats. Equal entries are not always repeated. Results filed as inconclusive are left out. Where a structure was tested more than once in an assay, its records may differ in their call. The source made the active and inactive calls. How the source made its calls, unless noted: active means hit-call score of the fitted dose curve at least 0.9, where 1 is the maximum; inconclusive means response in the unintended direction; inactive means score below 0.9.
# Experiments:
# [1] = target: Bile acid receptor (Homo sapiens) (UniProt Q96RI1); experiment: ATG_FXR_TRANS: Attagene TRANS-FACTORIAL HepG2 Assay for Farnesoid X Receptor (FXR) (AID 2282979); conditions: HepG2 Attagene TRANS FXR-GAL4 reporter transcription;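 further: hits raise reporter mRNA above DMSO so AC50 marks FXR activation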
# Chain of Bile acid receptor (Homo sapiens) (Q96RI1 whole entry, looked up, the tested form may be a part): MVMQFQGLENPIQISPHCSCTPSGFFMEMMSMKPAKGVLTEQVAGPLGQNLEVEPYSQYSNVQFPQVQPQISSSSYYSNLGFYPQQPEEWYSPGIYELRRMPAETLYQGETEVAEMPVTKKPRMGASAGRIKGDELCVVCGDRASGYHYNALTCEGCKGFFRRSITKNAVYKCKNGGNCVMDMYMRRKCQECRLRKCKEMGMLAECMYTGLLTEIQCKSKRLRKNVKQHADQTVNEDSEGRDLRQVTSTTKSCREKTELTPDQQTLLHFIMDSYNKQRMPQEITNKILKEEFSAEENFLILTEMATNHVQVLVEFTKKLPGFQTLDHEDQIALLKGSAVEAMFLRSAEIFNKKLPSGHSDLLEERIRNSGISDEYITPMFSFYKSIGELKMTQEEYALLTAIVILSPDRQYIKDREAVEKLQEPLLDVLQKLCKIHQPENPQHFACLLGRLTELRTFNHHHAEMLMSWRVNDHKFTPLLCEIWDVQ
# Method in brief: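 Reporter transcripts from transfected HepG2 cells were measured 24 h after dosing, using RT-PCR with capillary electrophoresis of 6-FAM-labelled fragments. The read-out reflects activity of exogenous FXR-Gal4 chimera on GAL4-UAS units, with induction relative to DMSO.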
# [2] = target: Hepatocyte nuclear factor 4-alpha (Homo sapiens) (UniProt P41235); experiment: ATG_HNF4a_TRANS: Attagene TRANS-FACTORIAL HepG2 Assay for human Hepatocyte Nuclear Factor 4 alpha (HNF4a) (AID 2282982); conditions: HepG2 HNF4a transactivation reporter, mRNA readout
# Chain of Hepatocyte nuclear factor 4-alpha (Homo sapiens) (P41235 whole entry, looked up): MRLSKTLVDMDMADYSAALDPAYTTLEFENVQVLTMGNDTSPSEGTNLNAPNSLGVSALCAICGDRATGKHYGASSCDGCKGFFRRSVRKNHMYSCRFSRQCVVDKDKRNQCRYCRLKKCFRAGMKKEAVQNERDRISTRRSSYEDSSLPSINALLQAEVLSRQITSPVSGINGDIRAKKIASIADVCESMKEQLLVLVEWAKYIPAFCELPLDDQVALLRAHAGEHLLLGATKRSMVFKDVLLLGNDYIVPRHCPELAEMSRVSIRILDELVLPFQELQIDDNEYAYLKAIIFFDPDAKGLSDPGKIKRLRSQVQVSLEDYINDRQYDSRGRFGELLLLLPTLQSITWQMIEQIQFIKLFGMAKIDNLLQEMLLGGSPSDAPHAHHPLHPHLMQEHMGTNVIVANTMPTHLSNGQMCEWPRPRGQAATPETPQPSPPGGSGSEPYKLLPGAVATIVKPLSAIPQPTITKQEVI
# Method in brief: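 Multiplexed reporter assay: transfected HepG2, 24 h exposure, total RNA → oligo(dT) RT → PCR → 6-FAM extension → HpaI digest → CE fluorescence. DMSO = negative control.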
# [3] = ATG_M_32_TRANS: Attagene TRANS-FACTORIAL HepG2 Assay for M32 Transcription Factor (Internal Marker) (AID 2282984); conditions: HepG2 Attagene TRANS M32 internal marker reporter;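 further: transcript level of a background control reporter unit measured by RT-PCR and capillary electrophoresis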
# Method in brief: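 Cell-based TRANS-format assay in HepG2: exogenous chimeric GAL4 reporter units transiently expressed, compounds applied 24 h. Reporter mRNA detected by RT-PCR plus capillary electrophoresis; this readout is an internal background marker.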
# [4] = target: Transcriptional activator Myb (Homo sapiens) (UniProt P10242); experiment: ATG_Myb_CIS: Attagene CIS-FACTORIAL HepG2 Assay for human Myeloblastosis (Myb) Proto-Oncogene Transcription Factor (AID 2282986; active means hit-call score of the fitted dose curve at least 0.9, where 1 is the maximum; inactive means score below 0.9); conditions: HepG2 Attagene CIS-FACTORIAL Myb reporter transcription; actives raise or lower the signal
# Chain of Transcriptional activator Myb (Homo sapiens) (P10242 whole entry, looked up): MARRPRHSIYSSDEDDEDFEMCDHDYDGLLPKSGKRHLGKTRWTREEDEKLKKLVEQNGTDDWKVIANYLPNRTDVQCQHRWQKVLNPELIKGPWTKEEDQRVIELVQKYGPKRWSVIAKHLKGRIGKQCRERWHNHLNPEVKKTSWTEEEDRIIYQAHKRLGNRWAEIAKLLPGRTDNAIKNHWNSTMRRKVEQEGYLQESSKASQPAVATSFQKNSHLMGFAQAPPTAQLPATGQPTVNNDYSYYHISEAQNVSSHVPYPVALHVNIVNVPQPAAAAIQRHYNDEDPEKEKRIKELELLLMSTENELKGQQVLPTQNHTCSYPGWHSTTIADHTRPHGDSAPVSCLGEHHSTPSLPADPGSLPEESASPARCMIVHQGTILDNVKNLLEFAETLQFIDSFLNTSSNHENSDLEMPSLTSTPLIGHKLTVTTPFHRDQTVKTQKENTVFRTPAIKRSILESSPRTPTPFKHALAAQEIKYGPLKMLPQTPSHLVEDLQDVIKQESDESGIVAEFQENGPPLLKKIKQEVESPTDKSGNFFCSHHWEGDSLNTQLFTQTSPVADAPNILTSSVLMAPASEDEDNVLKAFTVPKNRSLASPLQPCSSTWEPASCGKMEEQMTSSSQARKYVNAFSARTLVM
# Method in brief: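 HepG2 cells were transiently transfected with cis-regulated multiple reporter transcription units reflecting endogenous Myb activity, then exposed to compound for 24 hours. Reporter mRNA was measured by RT-PCR with capillary electrophoresis; bidirectional fitting versus DMSO baseline.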
# [5] = target: Nuclear respiratory factor 1 (Homo sapiens) (UniProt Q16656); experiment: ATG_NRF1_CIS: Attagene CIS-FACTORIAL HepG2 Assay for human Nuclear Respiratory Factor 1 (NRF1) Orphan Gene (AID 2282987; active means hit-call score of the fitted dose curve at least 0.9, where 1 is the maximum; inactive means score below 0.9); conditions: HepG2 NRF1 cis-element reporter, Attagene multiplex; actives raise or lower the signal
# Chain of Nuclear respiratory factor 1 (Homo sapiens) (Q16656 whole entry, looked up): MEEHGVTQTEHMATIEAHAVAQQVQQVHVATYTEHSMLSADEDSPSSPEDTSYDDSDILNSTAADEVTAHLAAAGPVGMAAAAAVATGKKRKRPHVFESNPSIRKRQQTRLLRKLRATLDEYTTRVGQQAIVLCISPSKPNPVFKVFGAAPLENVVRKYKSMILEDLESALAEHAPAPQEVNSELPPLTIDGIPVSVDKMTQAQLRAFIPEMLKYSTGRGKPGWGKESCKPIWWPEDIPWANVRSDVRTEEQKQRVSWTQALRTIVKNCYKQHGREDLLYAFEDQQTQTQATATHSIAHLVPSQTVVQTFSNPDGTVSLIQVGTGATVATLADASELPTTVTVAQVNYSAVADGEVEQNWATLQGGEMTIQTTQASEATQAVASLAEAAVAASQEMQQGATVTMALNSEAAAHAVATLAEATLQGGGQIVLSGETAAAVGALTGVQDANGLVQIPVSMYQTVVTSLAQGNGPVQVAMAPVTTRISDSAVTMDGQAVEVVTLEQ
# Method in brief: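 HepG2 cells transiently transfected with multiple reporter transcription units under cis-regulatory promoter control, so endogenous transcription-factor activity is read. After 24 h compound exposure, reporter mRNA quantified by RT-PCR, fluorescent labelling, HpaI digestion and capillary electrophoresis; bidirectional fitting versus DMSO.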
# [6] = target: Oxysterols receptor LXR-beta (Homo sapiens) (UniProt P55055); experiment: ATG_LXRb_TRANS: Attagene TRANS-FACTORIAL HepG2 Assay for human Liver X Receptor beta (LXRb) (AID 2282981); conditions: HepG2 Attagene TRANS GAL4-LXRb reporter, mRNA
# Chain of Oxysterols receptor LXR-beta (Homo sapiens) (P55055 whole entry, looked up, the tested form may be a part): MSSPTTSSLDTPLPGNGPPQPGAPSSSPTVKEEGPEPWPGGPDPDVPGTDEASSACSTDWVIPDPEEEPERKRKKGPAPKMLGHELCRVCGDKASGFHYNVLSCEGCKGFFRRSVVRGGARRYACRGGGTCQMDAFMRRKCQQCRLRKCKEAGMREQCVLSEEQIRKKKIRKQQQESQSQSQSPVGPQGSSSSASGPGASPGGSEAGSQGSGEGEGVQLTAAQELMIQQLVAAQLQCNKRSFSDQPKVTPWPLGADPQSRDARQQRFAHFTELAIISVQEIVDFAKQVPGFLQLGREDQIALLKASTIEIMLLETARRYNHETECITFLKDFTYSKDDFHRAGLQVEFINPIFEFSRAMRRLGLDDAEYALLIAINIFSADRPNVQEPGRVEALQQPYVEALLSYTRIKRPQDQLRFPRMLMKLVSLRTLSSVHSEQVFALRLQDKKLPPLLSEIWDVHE
# Method in brief: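 After 24 h of chemical treatment, transfected HepG2 cells yield total RNA; reporter cDNA is PCR-amplified, FAM-labelled, HpaI-cut and run on capillary electrophoresis. Signal reflects chimeric LXRb-Gal4 activity on GAL4-UAS reporters.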
# [7] = ATG_M_06_TRANS: Attagene TRANS-FACTORIAL HepG2 Assay for M06 Transcription Factor (Internal Marker) (AID 2282983); conditions: HepG2 Attagene TRANS M06 internal marker reporter;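 further: reporter transcript level by RT-PCR then capillary electrophoresis fluorescence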
# Method in brief: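 Background-control reporter readout: after 24 h chemical exposure of transiently transfected HepG2 (GAL4-UAS reporter units), mRNA quantified by RT-PCR with fluorescent labeling and capillary electrophoresis. Gain-of-signal fitting against DMSO baseline.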
# [8] = target: Nuclear receptor subfamily 4 group A member 2 (Homo sapiens) (UniProt P43354); experiment: ATG_NURR1_TRANS: Attagene TRANS-FACTORIAL HepG2 Assay for human Nuclear Receptor Related Protein 1 (NURR1) (AID 2282985); conditions: HepG2 Attagene TRANS reporter, mRNA readout
# Chain of Nuclear receptor subfamily 4 group A member 2 (Homo sapiens) (P43354 whole entry, looked up, the tested form may be a part): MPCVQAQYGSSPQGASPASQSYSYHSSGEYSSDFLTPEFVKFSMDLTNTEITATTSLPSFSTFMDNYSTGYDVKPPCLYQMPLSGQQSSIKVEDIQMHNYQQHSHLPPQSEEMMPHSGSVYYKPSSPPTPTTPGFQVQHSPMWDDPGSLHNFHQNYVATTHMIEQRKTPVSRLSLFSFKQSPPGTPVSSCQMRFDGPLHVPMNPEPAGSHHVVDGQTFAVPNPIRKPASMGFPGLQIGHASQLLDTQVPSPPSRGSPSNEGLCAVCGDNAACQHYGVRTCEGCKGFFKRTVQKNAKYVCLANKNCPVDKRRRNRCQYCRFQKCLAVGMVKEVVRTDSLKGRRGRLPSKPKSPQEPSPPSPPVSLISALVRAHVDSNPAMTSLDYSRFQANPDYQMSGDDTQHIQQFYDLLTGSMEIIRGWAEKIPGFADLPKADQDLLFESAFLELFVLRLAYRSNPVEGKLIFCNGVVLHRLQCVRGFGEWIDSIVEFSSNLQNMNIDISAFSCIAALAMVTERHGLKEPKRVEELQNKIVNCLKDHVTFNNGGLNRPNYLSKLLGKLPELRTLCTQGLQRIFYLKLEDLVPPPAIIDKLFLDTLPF
# Method in brief: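 Measures transcriptional activation by an exogenous NR-Gal4 chimera in transfected HepG2 liver cells. After 24 h, reporter RNA is reverse-transcribed, amplified and resolved by capillary electrophoresis; DMSO defines baseline.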
# [9] = target: Oxysterols receptor LXR-alpha (Homo sapiens) (UniProt Q13133); experiment: ATG_LXRa_TRANS: Attagene TRANS-FACTORIAL HepG2 Assay for human Liver X Receptor alpha (LXRa) (AID 2282980); conditions: HepG2 Attagene TRANS reporter, LXRa transactivation
# Chain of Oxysterols receptor LXR-alpha (Homo sapiens) (Q13133 whole entry, looked up, the tested form may be a part): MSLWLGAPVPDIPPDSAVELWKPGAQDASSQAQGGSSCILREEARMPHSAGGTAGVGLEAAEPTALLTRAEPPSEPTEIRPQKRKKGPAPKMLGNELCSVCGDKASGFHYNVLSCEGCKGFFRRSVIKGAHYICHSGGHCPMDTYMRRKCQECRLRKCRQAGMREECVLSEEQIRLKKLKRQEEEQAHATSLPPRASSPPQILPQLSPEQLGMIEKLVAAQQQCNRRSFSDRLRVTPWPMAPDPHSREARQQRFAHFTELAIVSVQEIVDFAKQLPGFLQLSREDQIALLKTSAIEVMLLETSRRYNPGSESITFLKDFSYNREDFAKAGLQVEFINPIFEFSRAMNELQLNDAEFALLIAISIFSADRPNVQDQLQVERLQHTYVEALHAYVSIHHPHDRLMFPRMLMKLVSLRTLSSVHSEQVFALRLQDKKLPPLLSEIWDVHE
# Method in brief: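 Chemical-induced reporter mRNA measured by RT-PCR with fluorescent labelling and capillary electrophoresis after 24 h dosing of transiently transfected HepG2 cells expressing exogenous NR-Gal4 chimeras; increases scored against DMSO baseline.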
structure (smiles),measurement,setting,value
CC(C)[C@@H]1CC[C@@H](C)C[C@H]1O,outcome,[1],inactive
same,outcome,[2],inactive
same,outcome,[3],inactive
same,outcome,[4],inactive
same,outcome,[5],inactive
CN(Cc1cnc2nc(N)nc(N)c2n1)c1ccc(C(=O)N[C@@H](CCC(=O)O)C(=O)O)cc1,outcome,[1],inactive
same,outcome,[6],inactive
same,outcome,[4],inactive
same,outcome,[5],inactive
CCCCCC(C)OC(=O)COc1ccc(Cl)c2cccnc12 (stereo not given),outcome,[1],inactive
same,outcome,[2],inactive
same,outcome,[7],inactive
same,outcome,[4],inactive
same,outcome,[5],inactive
Clc1ccc(Nc2nnc(Cc3ccncc3)c3ccccc23)cc1,outcome,[1],inactive
same,outcome,[2],inactive
same,outcome,[3],inactive
same,AC50,[8],42 µM (active)
same,outcome,[4],inactive
same,outcome,[5],inactive
c1ccc2c(c1)CCC2,outcome,[1],inactive
same,outcome,[6],inactive
same,outcome,[4],inactive
same,outcome,[5],inactive
O=S(=O)(c1ccc(OCc2ccccc2)cc1)c1ccccc1O,outcome,[1],inactive
same,outcome,[3],inactive
same,AC50,[8],49.9 µM (active)
same,AC50,[4],33.4 µM (active)
same,outcome,[5],inactive
CC(C)CCOCCC(C)C,outcome,[1],inactive
same,outcome,[6],inactive
same,outcome,[7],inactive
same,outcome,[8],inactive
same,outcome,[4],inactive
same,outcome,[5],inactive
CC(C)(O)C(=O)c1ccccc1,outcome,[1],inactive
same,outcome,[6],inactive
same,outcome,[3],inactive
same,outcome,[8],inactive
same,outcome,[4],inactive
same,outcome,[5],inactive
Nc1cc(Cl)c(-c2cc(Cl)c(N)cc2Cl)cc1Cl,AC50,[1],11.1 µM (active)
same,outcome,[6],inactive
same,outcome,[3],inactive
same,outcome,[8],inactive
same,outcome,[4],inactive
same,outcome,[5],inactive
Nc1ccn([C@@H]2O[C@H](CO)[C@@H](O)C2O)c(=O)n1 (stereo not given in full),outcome,[1],inactive
same,outcome,[6],inactive
same,outcome,[2],inactive
same,outcome,[8],inactive
same,outcome,[4],inactive
same,outcome,[5],inactive
CCCCc1ccc2ccccc2c1S(=O)(=O)O,outcome,[1],inactive
same,outcome,[2],inactive
same,outcome,[7],inactive
same,outcome,[3],inactive
same,outcome,[8],inactive
same,outcome,[4],inactive
same,outcome,[5],inactive
CCCCCCCCCCCCOC(=O)c1cc(O)c(O)c(O)c1,AC50,[1],45.1 µM (active)
same,outcome,[6],inactive
same,outcome,[2],inactive
same,outcome,[3],inactive
same,outcome,[4],inactive
same,outcome,[5],inactive
Oc1c(Cl)cc(Cl)cc1Sc1cc(Cl)cc(Cl)c1O,outcome,[1],inactive
same,outcome,[6],inactive
same,outcome,[2],inactive
same,outcome,[4],inactive
same,outcome,[5],inactive
COCN(COC)c1nc(N(COC)COC)nc(N(COC)COC)n1,outcome,[1],inactive
same,outcome,[6],inactive
same,outcome,[2],inactive
same,outcome,[4],inactive
same,outcome,[5],inactive
O=C(O)c1cccc(C(=O)O)n1,outcome,[1],inactive
same,outcome,[7],inactive
same,outcome,[3],inactive
same,outcome,[8],inactive
same,outcome,[4],inactive
same,outcome,[5],inactive
FC(F)(F)C1(F)C(F)(F)C(F)(F)C(F)(F)C(F)(C(F)(F)F)C1(F)F (stereo not given),outcome,[1],inactive
same,outcome,[7],inactive
same,outcome,[3],inactive
same,outcome,[4],inactive
same,outcome,[5],inactive
CCCCC=O,outcome,[1],inactive
same,outcome,[7],inactive
same,outcome,[4],inactive
same,outcome,[5],inactive
O=C(NO)c1ccccc1,outcome,[1],inactive
same,outcome,[2],inactive
same,outcome,[7],inactive
same,outcome,[3],inactive
same,AC50,[8],57.6 µM (active) and 40.3 µM (active) and 58 µM (active)
same,outcome,[8],inactive
same,outcome,[4],inactive
same,outcome,[5],inactive
CC(C)(C)C1CCCCC1O (stereo not given),outcome,[1],inactive
same,outcome,[6],inactive
same,outcome,[2],inactive
same,outcome,[8],inactive
same,outcome,[4],inactive
same,outcome,[5],inactive
FC(F)(F)C(F)(F)C(F)(F)C(F)(F)I,outcome,[1],inactive
same,outcome,[6],inactive
same,outcome,[3],inactive
same,outcome,[4],inactive
same,outcome,[5],inactive
CC1=NN(c2ccccc2)C(=O)C1,outcome,[1],inactive
same,outcome,[6],inactive
same,outcome,[3],inactive
same,outcome,[4],inactive
same,outcome,[5],inactive
O=C(c1ccccc1)c1ccccc1,outcome,[1],inactive
same,outcome,[6],inactive
same,outcome,[3],inactive
same,outcome,[4],inactive
NNC(=O)CCCCC(=O)NN,outcome,[1],inactive
same,outcome,[6],inactive
same,outcome,[2],inactive
same,outcome,[3],inactive
same,outcome,[4],inactive
same,outcome,[5],inactive
CCCCCc1ccc(O)cc1,outcome,[1],inactive
same,outcome,[2],inactive
same,outcome,[8],inactive
same,outcome,[4],inactive
same,outcome,[5],inactive
COC(O)c1ccccc1 (stereo not given),outcome,[1],inactive
same,outcome,[2],inactive
same,outcome,[7],inactive
same,outcome,[3],inactive
same,outcome,[4],inactive
same,outcome,[5],inactive
Brc1cc(Br)c(Oc2c(Br)cc(Br)c(Br)c2Br)cc1Br,outcome,[1],inactive
same,outcome,[6],inactive
same,outcome,[7],inactive
same,outcome,[3],inactive
same,outcome,[4],inactive
same,outcome,[5],inactive
O=C1OC(=O)c2cc(-c3ccc4c(c3)C(=O)OC4=O)ccc21,outcome,[1],inactive
same,outcome,[3],inactive
same,outcome,[8],inactive
same,outcome,[4],inactive
same,outcome,[5],inactive
Oc1cccc2c(O)cccc12,outcome,[9],inactive
same,outcome,[6],inactive
same,outcome,[7],inactive
same,outcome,[3],inactive
same,outcome,[8],inactive
same,outcome,[4],inactive
same,outcome,[5],inactive
CC1=CC(=O)c2ccccc2C1=O,outcome,[9],inactive
same,outcome,[6],inactive
same,outcome,[2],inactive
same,outcome,[8],inactive
same,outcome,[4],inactive
same,outcome,[5],inactive
CCc1ccccc1O,outcome,[1],inactive
same,outcome,[3],inactive
same,outcome,[4],inactive
same,outcome,[5],inactive
O=C1NS(=O)(=O)c2ccccc21,outcome,[9],inactive
same,outcome,[6],inactive
same,outcome,[2],inactive
same,outcome,[3],inactive
same,outcome,[8],inactive
same,outcome,[4],inactive
same,outcome,[5],inactive
Cc1ccc(S(=O)(=O)O)cc1,outcome,[9],inactive
same,outcome,[2],inactive
same,outcome,[3],inactive
same,outcome,[8],inactive
same,outcome,[4],inactive
same,outcome,[5],inactive
CCOCCOCC,outcome,[9],inactive
same,outcome,[6],inactive
same,outcome,[2],inactive
same,outcome,[7],inactive
same,outcome,[3],inactive
same,outcome,[8],inactive
same,outcome,[4],inactive
same,outcome,[5],inactive
Cc1cc(C(=C2C=CC(=Nc3ccc(S(=O)(=O)O)cc3)C=C2)c2ccc(Nc3ccc(S(=O)(=O)O)cc3)cc2)cc(S(=O)(=O)O)c1N,outcome,[9],inactive
same,outcome,[6],inactive
same,outcome,[2],inactive
same,outcome,[7],inactive
same,outcome,[3],inactive
same,outcome,[4],inactive
same,outcome,[5],inactive
Cc1ccc(N=Nc2c(O)ccc3ccccc23)c(C)c1,outcome,[9],inactive
same,outcome,[6],inactive
same,outcome,[2],inactive
same,outcome,[7],inactive
same,outcome,[3],inactive
same,outcome,[8],inactive
same,outcome,[4],inactive
same,outcome,[5],inactive
